Source: PubChem BioAssay
HT1080-NT tox – kills 2HG-producing HT-1080-NT fibrosarcoma cells. Potency, µM (top dose mostly 46.1 µM), for inactives: at the highest dose activity, negative = less viability, usual class: cytotoxic. HT-1080-NT fibrosarcoma viability, CellTiter-Glo ATP luminescence, 48 h. actives 1.6% (n = 360,000);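 note: NT is the 2HG producing partner of a matched IDH1 knockdown line; 0% = DMSO-treated cells and -100% = media-only wells without cells; nearly all actives have a fitted effect of over 55% in size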
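HT-1080-NT fibrosarcoma cells (2HG-overproducing), 750 cells/well in RPMI with 5% FBS, dosed after 2 h and incubated 48 h at 37C. CellTiter-Glo luminescence normalized to DMSO and no-cell wells; concentration-response curves fitted and classed.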
KB-3-1 cytotox – kills parental KB-3-1 adenocarcinoma cells. actives 1.4% (n = 400,000). Potency, µM (top dose mostly 46.1 µM), usual class: cytotoxic. KB-3-1 viability, CellTiter-Glo ATP luminescence, 72 h. AID 1347075; note: nearly all actives have a fitted effect of over 60% in size
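Cytotoxicity in the drug-sensitive parental line KB-3-1 was scored as loss of CellTiter-Glo luminescence following 72 h incubation with compound. Values come from curve fitting of normalized concentration-response data.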
HT1080 IDH1KD tx – kills HT-1080 cells with IDH1 knockdown. HT-1080 IDH1 knockdown viability, ATP luminescence, 48 h. actives 2% (n = 360,000). AID 686971. Potency, µM (highest dose often 46.1 µM), inactives show at the highest dose activity, negative = toxicity, hits mostly cytotoxic;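 note: 0% = DMSO wells and -100% = cell-free medium wells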
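Luminescent ATP read-out (CellTiter-Glo, 10 min at room temperature) after 48 h compound exposure at 37 °C gave viability of IDH1-knockdown HT-1080 cells. Activity was normalised to DMSO and cell-free wells, then fitted as concentration-response curves.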
TDP1 cell noCPT – qHTS for Inhibitors of human tyrosyl-DNA phosphodiesterase 1 (TDP1): qHTS in cells in absence of CPT | DT40 Tdp1-/- hTDP1 cells, no CPT, ATP luminescence, 48 h | Potency, µM (series often up to 46.2 µM), without a hit: at the top dose activity change, negative = growth inhibition, usual class: inhibitors | actives 15% (n = 420,000); note: nearly all actives have a fitted effect of over 55% in size
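Luminescent ATP content (CellTiter-Glo) served as the growth readout. Knockout chicken DT40 cells expressing human TDP1 were exposed to compounds without camptothecin for a minimum 48 hr at 37 °C.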
KB-V1 MDR tox – kills drug-selected multidrug resistant KB-V1 cells. KB-V1 MDR cells viability, CellTiter-Glo, 72 h. Potency, µM (top dose mostly 46.1 µM), hits mostly cytotoxic. actives 3.4% (n = 400,000); note: nearly all actives have a fitted effect of over 60% in size
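KB-V1, DMEM (no phenol red) + 10% FBS; cpd pin-transferred, titration series; 72 h, 37 degrees C; CellTiter-Glo, luminescence. Data normalized, curve-fit.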
TDP1 cell CPT – DT40-hTDP1 cell growth loss with CPT; chicken DT40 Tdp1-/-;hTDP1 cells + 20 nM CPT, ATP luminescence, 48 h; Potency, µM (series often up to 46.2 µM), for the others: at the top dose activity change, negative = growth inhibition, most hits filed as inhibitors; actives 12% (n = 420,000); note: nearly all actives have a fitted effect of over 55% in size
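Chicken DT40 Tdp1-/- cells stably complemented with human TDP1 were seeded at 400 cells/well in medium containing 20 nM camptothecin, exposed to pin-transferred compounds, and grown at 37 °C for at least 48 hr. Viability was read as ATP luminescence.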
The depositor's hits bear a star; ! = a repeat was not active; [ ] = remark or other dose. Compounds with a hit are over-represented: about 19% of the library has one in this group of screens. Calls come from the whole dose curve; as a rule, active = well fitted curve in the direction sought with a large enough effect; inconclusive = small, poorly fitted or top-dose-only effect, or another doubt; inactive = no such curve, though single readings can be large; an effect the other way counts as inactive or inconclusive. Unless noted, % is set by controls: 0 for no effect and ±100 for the full control effect; potency is the fitted concentration of half-maximal effect.

`COCc1c(C(=O)NC2CCCC2)cnn1-c1nccc(-c2ccco2)n1` gave TDP1 cell noCPT -16% and TDP1 cell CPT 4%.
`CCOCCN1CCN(c2c3c(nc4cc(-c5ccc(F)cc5)nn24)CCC3)CC1` gave HT1080-NT tox 0%, KB-3-1 cytotox inactive, HT1080 IDH1KD tx 1%, TDP1 cell noCPT 16µM*, KB-V1 MDR tox inactive and TDP1 cell CPT inconclusive.
For CCC(c1nnnn1Cc1ccco1)N(Cc1ccccc1OC)Cc1cc2cc(C)ccc2[nH]c1=O (configuration not stated) the results were HT1080-NT tox inconclusive, KB-3-1 cytotox inactive, HT1080 IDH1KD tx -6%[9.24 µM], TDP1 cell noCPT 23µM*, KB-V1 MDR tox 13µM* and TDP1 cell CPT inconclusive.
Cc1[nH]c(=O)c(C#N)c2c1CSC(C)(C)C2 was read as HT1080-NT tox -22%, KB-3-1 cytotox inactive, HT1080 IDH1KD tx 1%, TDP1 cell noCPT -3%, KB-V1 MDR tox inactive and TDP1 cell CPT 12%.
For CN1CCN(S(=O)(=O)c2cccc(C(=O)N(Cc3nnc(-c4ccccc4Cl)o3)C3CC3)c2)CC1 the results were HT1080-NT tox 2%, KB-3-1 cytotox inactive, HT1080 IDH1KD tx -1%, TDP1 cell noCPT -30%, KB-V1 MDR tox inconclusive and TDP1 cell CPT 4%.
For Cc1ccc(CSc2ccc(S(=O)(=O)N3CCCC3)cn2)cc1 the results were HT1080-NT tox -4%, KB-3-1 cytotox inactive, HT1080 IDH1KD tx -1%, TDP1 cell noCPT -24%, KB-V1 MDR tox inactive and TDP1 cell CPT -13%.
`COc1cc(OC)cc(C(=O)NCC(=O)NCc2ccccn2)c1` gave HT1080-NT tox 2%[9.24 µM], KB-3-1 cytotox inactive, HT1080 IDH1KD tx 1%, TDP1 cell noCPT 8%, KB-V1 MDR tox inactive and TDP1 cell CPT -2%.
Screening CC1CCCC(NC(=O)Cn2c(Cl)nc3c2c(=O)n(C)c(=O)n3C)C1C (configuration not stated) returned HT1080-NT tox -9%, KB-3-1 cytotox inactive, HT1080 IDH1KD tx 0%, TDP1 cell noCPT 21µM*, KB-V1 MDR tox inactive and TDP1 cell CPT inconclusive.
Screening Cc1ccc2nc(CN3CCN(C(=O)Nc4ccc(F)cc4)CC3)oc2c1 returned KB-3-1 cytotox inactive, TDP1 cell noCPT inconclusive, KB-V1 MDR tox inconclusive and TDP1 cell CPT inconclusive.
COc1ccc(-c2cc3nc(C)c(CCC(=O)NCc4ccco4)c(C)n3n2)c(OC)c1 was read as HT1080-NT tox -1%, KB-3-1 cytotox inactive, HT1080 IDH1KD tx -4%, TDP1 cell noCPT inconclusive, KB-V1 MDR tox 4.6µM* and TDP1 cell CPT inconclusive.
CCOC(=O)c1ccc(CN(Cc2ccccc2)S(=O)(=O)c2ccc(C)cc2)cc1 was read as KB-3-1 cytotox inactive, TDP1 cell noCPT 16µM*, KB-V1 MDR tox inactive and TDP1 cell CPT 29µM*.
For CCc1nn(C(CC)C(=O)NCc2cccc(OC)c2OC)c(=O)c2cc3occc3n12 (configuration not stated) the results were HT1080-NT tox -21%, KB-3-1 cytotox inactive, HT1080 IDH1KD tx -5%, TDP1 cell noCPT 18µM*, KB-V1 MDR tox inactive and TDP1 cell CPT 21µM*.
For CC1CCN(S(=O)(=O)c2ccc(NC(=O)CCN3C(=O)C4CC=CCC4C3=O)cc2)CC1 (configuration not stated) the results were HT1080-NT tox 4%, KB-3-1 cytotox inactive, HT1080 IDH1KD tx 2%, TDP1 cell noCPT -17%, KB-V1 MDR tox inactive and TDP1 cell CPT -14%.
Screening CCOc1nc(NCCC2=CCCCC2)nc(N2CCOCC2)n1 returned HT1080-NT tox 1%, KB-3-1 cytotox inactive, HT1080 IDH1KD tx -3%, TDP1 cell noCPT inconclusive, KB-V1 MDR tox inactive and TDP1 cell CPT inconclusive.
For COc1ccc(NC(=S)N=Nc2c(O)[nH]c3ccccc23)cc1 the results were HT1080-NT tox -19%, KB-3-1 cytotox inconclusive, HT1080 IDH1KD tx -7%, TDP1 cell noCPT 5.8µM*, KB-V1 MDR tox inconclusive and TDP1 cell CPT 8.2µM*.
Screening CCOC(=O)c1c(-c2ccc(C)o2)csc1NC(=O)CN1CCN(CC)CC1 returned HT1080-NT tox inconclusive, KB-3-1 cytotox inactive, HT1080 IDH1KD tx inconclusive, TDP1 cell noCPT 29µM*, KB-V1 MDR tox inactive and TDP1 cell CPT inconclusive.
`CN(Cc1ccccc1)C(=O)c1cccc(NC(=O)Cc2ccc(NC(=O)C3CCN(C(=O)C4CCCCC4)CC3)cc2)c1` gave HT1080-NT tox -11%, KB-3-1 cytotox inactive, HT1080 IDH1KD tx inconclusive, TDP1 cell noCPT -21%, KB-V1 MDR tox inactive and TDP1 cell CPT -26%.
C/C(=C(/CCO)SSCC1CCCO1)N(C=O)Cc1cnc(C)nc1N (configuration not stated) was read as HT1080-NT tox -3%, KB-3-1 cytotox inactive, HT1080 IDH1KD tx 6%, TDP1 cell noCPT 21µM*, KB-V1 MDR tox inactive and TDP1 cell CPT 21µM*!.
COc1ccc(CN2C(=O)C(O)(CC(=O)c3ccc4c(c3)OCO4)c3ccccc32)cc1OC (configuration not stated) was read as HT1080-NT tox 5%, KB-3-1 cytotox inactive, HT1080 IDH1KD tx 6%, TDP1 cell noCPT 6.3µM*, KB-V1 MDR tox inactive and TDP1 cell CPT 6.3µM*.
For CC1NC(=O)c2cc3ccccc3cc2-n2c1nc1cc(Cl)ccc1c2=O (configuration not stated) the results were HT1080-NT tox -12%, KB-3-1 cytotox inactive, HT1080 IDH1KD tx 3%, TDP1 cell noCPT inconclusive, KB-V1 MDR tox inactive and TDP1 cell CPT 21µM*.
CCOC(=O)c1cc2c(ccn2C)n1CC(=O)N1CCN(c2cccc(C(F)(F)F)c2)CC1 was read as HT1080-NT tox -8%, KB-3-1 cytotox inactive, HT1080 IDH1KD tx -14%, TDP1 cell noCPT 16µM*, KB-V1 MDR tox inactive and TDP1 cell CPT 16µM*.
O=[N+]([O-])c1ccccc1S(=O)(=O)NCCC1=CCCCC1 was read as HT1080-NT tox 12%, KB-3-1 cytotox inactive, HT1080 IDH1KD tx 7%, TDP1 cell noCPT 21µM*, KB-V1 MDR tox 15µM* and TDP1 cell CPT 18µM*.
Screening COc1ccc(NC(=O)CSC2=Nc3ccccc3C3=NC(CCC(=O)NCc4ccc(F)cc4)C(=O)N23)cc1Cl (configuration not stated) returned KB-3-1 cytotox inactive, TDP1 cell noCPT 15µM*, KB-V1 MDR tox inactive and TDP1 cell CPT inconclusive.
COc1cccc2c1C(=O)c1c(O)c3c(c(O)c1C2=O)C[C@](O)(C(C)=O)C[C@H]3O[C@@H]1C[C@@H](N)[C@@H](O)[C@@H](C)O1 was read as HT1080-NT tox 0.65µM*, KB-3-1 cytotox inconclusive, HT1080 IDH1KD tx 0.41µM*, TDP1 cell noCPT 0.092µM*, KB-V1 MDR tox inactive and TDP1 cell CPT 0.1µM*.
